The list is not random: actives were taken first. Their share in the collection is about 7.5%.
ELG1 genotoxic: genotoxicity induction in ELG1-luciferase HEK293T cells; HEK293T ELG1-luciferase reporter, luminescence, 16 h; AID 504466; hit rate 1.3% among 330,000; Potency, µM (series often up to 46 µM), most hits filed as activators; note: nearly all actives have a fitted effect of over 60% in size
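Luminescence read-out: rising ELG1-luciferase signal, reflecting elevated ELG1 protein under genetic stress, flags genotoxic compounds. Cells were treated for 16 hr at 37 °C before ONE-Glo detection.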
FLuc counter: inhibits or activates purified firefly luciferase, miR-21 counter-screen. P08659. purified FLuc, Km substrates, luminescence inhibition. Potency, µM (titrated, usually from 57.5 µM), hits mostly inhibitors. hit rate 6.9% among 360,000; note: nearly all actives have a fitted effect of over 55% in size
Target sequence (P08659 whole entry, looked up): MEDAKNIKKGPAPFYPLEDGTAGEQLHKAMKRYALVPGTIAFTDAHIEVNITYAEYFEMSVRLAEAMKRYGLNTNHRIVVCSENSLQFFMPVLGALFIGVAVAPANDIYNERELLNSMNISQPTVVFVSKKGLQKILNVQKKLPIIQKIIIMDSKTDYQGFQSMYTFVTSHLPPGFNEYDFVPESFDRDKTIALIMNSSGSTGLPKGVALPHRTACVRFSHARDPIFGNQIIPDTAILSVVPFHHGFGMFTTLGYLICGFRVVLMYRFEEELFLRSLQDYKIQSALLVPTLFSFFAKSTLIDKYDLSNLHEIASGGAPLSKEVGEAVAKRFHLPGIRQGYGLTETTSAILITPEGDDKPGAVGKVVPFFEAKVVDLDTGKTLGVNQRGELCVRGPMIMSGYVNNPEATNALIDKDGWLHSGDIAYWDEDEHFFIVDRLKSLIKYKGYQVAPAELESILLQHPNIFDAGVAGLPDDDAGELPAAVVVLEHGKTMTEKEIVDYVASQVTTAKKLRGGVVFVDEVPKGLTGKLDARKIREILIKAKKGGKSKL
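Purified P. pyralis luciferase, 10 nM final, with Km-level 10 uM D-luciferin and 10 uM ATP in 50 mM Tris acetate pH 7.5, 10 mM Mg acetate, 0.01% Tween-20, 0.05% BSA; 6-point qHTS titration about 60 µM downward; luminescence read.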
Rab9 promoter act: activates the Rab9 promoter; Potency, µM (top dose mostly 9.22 µM), usual class: activators; Huh7 Rab9 promoter-luciferase reporter, luminescence, 24 h; hit rate 2.8% among 320,000; note: nearly all actives have a fitted effect of over 60% in size
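Cell-based reporter: Huh7 stable for Rab9 promoter-driven luciferase, plated in reduced-serum medium with 10% FBS at 1500 cells/well, compound-treated 24 h at 37 °C, luminescence read after 10 min reagent.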
NPC1 prom act: activates the NPC1 promoter; Huh7 NPC1 promoter luciferase reporter, 24 h; Potency, µM (series often up to 9.22 µM), actives largely listed as activators; AID 485313; hit rate 2.4% among 320,000; note: nearly all actives have a fitted effect of over 60% in size
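Huh7 reporter cells (NPC1 promoter driving luciferase) are dosed with compound for 24 h at 37 °C, 5% CO2; luciferase detection reagent is then added and luminescence measured after 10 min at ambient temperature.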
Luc counter: counter-screen: inhibitors of Kinase-Glo firefly luciferase | Kinase-Glo luciferase, ATP luminescence, 8 min | Q27757 | hit rate 0.28% among 200,000 | Potency, µM (series often up to 38.3 µM), most hits filed as inhibitors; note: nearly all actives have a fitted effect of over 60% in size
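Kinase-Glo luciferase light output from ATP and luciferin was measured with 10 uM ATP, within the enzyme's linear range. Buffer: 50 mM imidazole pH 7.2, 50 mM KCl, 7 mM MgCl2, 0.01% Tween 20, 0.05% BSA; luminescence read after 8 min at ambient temperature.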
SMN2 splice up: SMN2 splice variant enhancement; HEK293 SMN2-luciferase splicing reporter, luminescence, 30-36 h; Potency, µM (highest dose often 46.1 µM), usual class: activators; hit rate 2.8% among 210,000; note: nearly all actives have a fitted effect of over 55% in size
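HEK293 cells carry an SMN2 […]–luciferase reporter in which exon 7 inclusion puts luciferase in frame. Cells were plated 10-12 h before compound addition, then incubated 30-36 h at 37C. ONE-Glo luminescence was read; sodium butyrate at 4.5 mM final served as control.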
Numbers stand for hits; - = inactive; ? = inconclusive; . = no result shown; [ ] = remark or other dose. Calls come from the whole dose curve; as a rule, active = well fitted curve in the direction sought with a large enough effect; inconclusive = small, poorly fitted or top-dose-only effect, or another doubt; inactive = no such curve, though single readings can be large; an effect the other way counts as inactive or inconclusive.

SMILES | ELG1 genotoxic | FLuc counter | Rab9 promoter act | NPC1 prom act | Luc counter | SMN2 splice up
Nc1[nH]n2c(=O)cc(-c3ccccc3)nc2c1N=Nc1ccccc1 | - | 16.9µM | - | - | - | -
O=C(NC1CCCCC1)c1ccc2c(c1)N(Cc1ccccc1Cl)C(=O)c1ccccc1S2 | . | - | . | . | . | .
CCCCCCCCCCCCCCCC(=O)OCC(NC(=O)C(Cl)Cl)C(O)c1ccc([N+](=O)[O-])cc1 (centres undefined) | . | . | . | . | - | .
COc1cccc(C2=CC(c3cccs3)n3nnnc3N2)c1 (centres undefined) | 16µM | - | - | - | - | -
O=C1c2ccccc2C(=O)N1OCc1ccccc1[N+](=O)[O-] | - | 17µM | - | - | - | -
Brc1ccc(N=Nc2ccc3ccccc3n2)cc1 | ? | 0.021µM | ? | ? | . | .
COc1ccc(/C=C/C(=O)Nc2cccnc2Cl)cc1 | 9.2µM | 5.36µM | 2.51µM | 2µM | . | .
COc1cc(NC(=O)CN2C(=O)c3ccccc3Sc3ccc(C(=O)N4CCCC4)cc32)cc(OC)c1 | . | - | . | . | . | .
NC(=O)NCCC1=CCCCC1 | - | - | - | - | - | -
O=C(N/N=C/c1ccc2c(c1)OCO2)c1cc(-c2ccncc2)nc2ccccc12 | - | 12µM | - | - | - | -
COc1ccc(-c2cc(C(=O)NC3CCCC3)no2)cc1OC | - | - | - | ? | - | -
COc1cccc(/C=C2\C(=O)C(=O)c3ccccc32)c1 | - | 21.3µM | - | - | - | -
CC(=NCCCN(C)C)C1=C(O)c2ccccc2C1=O | - | - | - | - | - | -
CCCN(CCC)c1cc(C)nc2nc(-c3ccc(Cl)cc3)nn12 | . | - | . | . | . | -
O=C(O)c1ccccc1-c1ccccc1C(=O)Nc1ccc2c(c1)CCC2 | - | - | - | - | . | .
CCc1nc2ccc(C(=O)NCc3ccc(N(C)C)cc3)cc2nc1CC | . | - | . | . | . | .
O=C(O)c1ccc(-n2cccc2/C=N\NC(=O)c2cc3cc(Br)ccc3o2)cc1 | - | 15µM | - | - | . | .
Cc1cccc(C(=O)Nc2cccc(C(=O)N/N=C/c3ccc4c(c3)OCO4)c2)c1 | - | 1.9µM | - | - | . | .
O=C(NC1CC1)c1cc2c(s1)-c1ccccc1OC2 | ? | 12µM | - | - | - | -
Cc1c(Cl)cccc1NC(=O)C(=O)NCCc1csc(-c2cccc(F)c2)n1 | . | - | . | . | . | .
CCCCC(=O)Nc1cc(-c2nc3ccccc3o2)ccc1OC | . | - | . | . | . | -
COc1ccc2nc(NS(=O)(=O)c3ccc(NC(C)=O)cc3)sc2c1 | - | - | - | - | - | -
O=C(CCNC(=O)c1ccc([N+](=O)[O-])cc1)Nc1ccc(F)cc1F | - | - | - | - | . | .
O=C(OCCNC(=O)c1ccc2ccccc2n1)c1ccc(F)cc1 | - | - | - | - | - | -
COc1cccc(C(=O)/C=C/c2ccc(SC)cc2)c1 | - | 3.4µM | - | - | - | -
SMILES | ELG1 genotoxic | FLuc counter | Rab9 promoter act | NPC1 prom act | Luc counter | SMN2 splice up
Cc1c2cn[nH]c(=O)c2c(C)n1-c1ccccc1 | - | 6.01µM | - | - | . | .
CCN1CCN(S(=O)(=O)c2ccc(Cl)c(C(=O)NCCc3ccccc3)c2)CC1 | 16µM | ? | ? | ? | . | .
CC(=O)Cn1cnc2sc(-c3ccccc3)cc2c1=O | 13µM | 9.5µM | 4.5µM | 3.2µM | - | 20µM
Cc1cc(C)n2nc(-c3ccc(Br)cc3)cc2n1 | ? | 2.69µM | ? | 3.55µM | . | .
CNc1nc(-c2ccc3c(c2)CCN3C(=O)c2ccccc2F)cs1 | ? | 1.5µM | 0.56µM | 1.6µM | - | 13µM
CCCCNC(=O)CCn1c(=O)c2cccn2c2cccnc21 | . | - | . | . | . | .
Cc1ccc(C(=O)NCCC(=O)N2CCOCC2)cc1 | 13µM | 11µM | 2.5µM | 1.6µM | . | .
CCc1c(C)nc2cc(-c3cccc(Br)c3)[nH]n2c1=O | - | 12µM | ? | ? | . | .
COc1ccc(S(=O)(=O)Nc2ccccc2C(=O)N2CCOCC2)cc1F | - | - | - | - | . | .
Cc1ccc2nc(NS(=O)(=O)c3ccc(Cl)cc3)c(Nc3ccc(C(=O)O)cc3)nc2c1 | . | 11µM | . | . | . | -
CC(C)NC(=O)c1cc2c(Cl)nc3ccccc3c2s1 | . | - | . | . | . | -
O=C(OCc1csc(-c2ccccc2)n1)c1ccccc1O | ? | 6.01µM | 3.98µM | - | - | -
Cc1cccc(-n2ncc3c(N(C)C4CCCCC4)ncnc32)c1 | 0.461µM | 0.169µM | - | - | . | .
CCN1CCN(Cc2ccc(NC(=O)c3ccc(C)c(NC(=O)c4ccc5n[nH]nc5c4)c3)cc2C(F)(F)F)CC1 | - | 19µM | - | - | . | .
c1csc(-c2ccnc3ncnn23)c1 | - | - | - | - | - | -
COc1ccc(OCCCSc2ncccn2)cc1 | 10µM | 13µM | ? | ? | - | 25µM
CC(C)C1O/C(=N/C(=O)Nc2ccc(Cl)c(Cl)c2)NC1=O (centres undefined) | - | - | - | - | - | -
O=C(NCCN1CCCC1)c1ccc(Cc2nc3ccccc3[nH]2)cc1 | . | . | . | . | - | .
COc1ccc(N=c2oc3ccccc3cc2C(=O)Nc2ccccn2)cc1OC | ? | 24µM | ? | ? | - | -
COc1ccc(NC(=O)c2cc(S(=O)(=O)N3CCCCC3)c[nH]2)cc1Cl | - | - | - | - | . | .
CCc1ccc(C2C(C(=O)Nc3ccc(Cl)cc3)=C(C)Nc3ncnn32)cc1 (centres undefined) | . | - | . | . | . | -
COc1ccc(OCc2cc(C(=O)NC(C)Cc3ccccn3)no2)c(Cl)c1 (centres undefined) | - | 12µM | - | - | . | .
C#CCn1c(=NC(=O)c2ccc3c(c2)OCCO3)sc2cc(OC)c(OC)cc21 | . | - | . | . | . | .
O=C(COc1ccccc1)OCC(=O)c1ccc(O)cc1O | - | ? | - | - | . | .
COc1cccc(-n2c(=O)c3c(C)c(C)sc3n(CC(=O)NCc3ccc(C)cc3)c2=O)c1 | . | - | . | . | . | -
SMILES | ELG1 genotoxic | FLuc counter | Rab9 promoter act | NPC1 prom act | Luc counter | SMN2 splice up
CCOc1ccc2nc(NC(=O)C(CC)Sc3nc(C)cc(=O)[nH]3)sc2c1 (centres undefined) | ? | 24µM | ? | - | - | -
CC(=O)c1ccc(NC(=O)C2(c3ccccc3)CCOCC2)cc1 | ? | 13µM | ? | 3.2µM | - | -
Cc1ccccc1OCC(=O)N/N=C/c1sc(=O)n(Cc2cccc(C(=O)O)c2)c1Cl | - | - | - | - | . | .
O=C(O)c1[nH]c(=O)[nH]c(=O)c1CN1CCCCC1 | . | . | . | . | -[7.66 µM] | -[9.22 µM]
Cc1ccccc1Nc1cc(C(=O)NC2CCC(C)CC2)c2ccccc2n1 (centres undefined) | . | - | . | . | . | -
COc1ccc(-c2cc3nc4n(c(=O)c3s2)CCC4)cc1 | 0.13µM | 0.6µM | 0.5µM | 0.45µM | ? | 0.63µM
COc1ccc(-c2nc3ccccc3o2)cc1NC(=O)c1ccc(N2CCC(C)CC2)c([N+](=O)[O-])c1 | . | ? | . | . | . | -
CCN(CC)CCNC(=O)c1[nH]c2ccccc2c1Sc1ccc(Cl)cc1 | . | - | . | . | . | .

Screening results deposited in PubChem BioAssay by National Center for Advancing Translational Sciences (NCATS).
